An excerpt weighted towards active compounds, which were near 7.9% of everything screened.
HCV inh – HCV inhibition | Huh7.5.1 HCVcc-Cre infection, luciferase reporter, 44 h | Potency, µM (doses to about 41.8 µM), usual class: inhibitors | 340,000 tested, 3.4% active | AID 651820; active means well fitted inhibition curve with a large enough effect; inconclusive means small, poorly fitted or top-dose-only effect, or another doubt; inactive means no such curve, though single readings can be large or run the other way
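HCVcc-Cre virus at an moi near 0.5 was added right after compound to cells cultured 4 h from seeding (1,000 cells/well). Luciferase activity was determined 44 h later, 15 min after substrate addition at RT.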
HCMV inh – blocks human cytomegalovirus replication. HFF cells, HCMV-luciferase reporter, 72 h; active compounds read low. activity change, negative = inhibition, % at 57.5 µM. 410,000 tested, 4.5% active. AID 1259415; in the data active means activity change below about -60%; inconclusive means no clear call, values can overlap the other calls; inactive means above about -39%
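Luciferase read-out from HCMV-luciferase-infected HFFs (MOI 1 PFU/cell) 72 h post infection at 37C; compounds added after 16 h cell attachment; activity normalized between buffer-only basal and Salinomycin (10uM) inhibitor controls.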
LASV entry inh – Lassa virus entry inhibition. Lassa virus pseudotype entry inhibition, cell reporter. Potency, µM (top dose mostly 37.9 µM), hits mostly inhibitors. 300,000 tested, 1.2% active. AID 540256; calls by dose curve; tested in HEK293 cells; further: nearly all actives have a fitted effect of over 50% in size
MARV entry inh – Marburg virus entry inhibition; Marburg virus pseudotyped entry inhibition, cell reporter; Potency, µM (highest dose often 37.8 µM), most hits filed as inhibitors; 300,000 tested, 1.8% active; AID 540276; calls by dose curve; tested in HEK293 cells
FMDV inh – antivirals against foot and mouth disease virus | FMDV antiviral cell-based qHTS | Potency, µM (doses to about 57.9 µM), most hits filed as inhibitors | AID 1159524 | 410,000 tested, 1.2% active; calls by dose curve; tested in HEK293T cells; further: read-out not given here; nearly all actives have a fitted effect of over 45% in size
A number is an active result; [ ] = another dose, or the depositor's remark.

What do the screens show for `CC1CCCC(C)N1C(=O)COC(=O)C12CC3CC(CC(Cl)(C3)C1)C2` (centres undefined)?
HCV inh: inactive; HCMV inh: -63; FMDV inh: inactive

What do the screens show for `COc1cccc(C2(CC(=O)N3CCCOc4c(cccc4OC)C3)CC(=O)N(C)C2=O)c1` (centres undefined)?
FMDV inh: inactive

What do the screens show for `O=C(NNC(=O)c1ccccc1Br)c1ccncc1`?
HCV inh: inactive; HCMV inh: -65; FMDV inh: inactive

Results for O=C(OCC(=O)N1CCc2ccccc21)c1c2c(nc3ccccc13)CCCCC2 ?
HCV inh: 2.82µM; HCMV inh: inconclusive; LASV entry inh: inconclusive; MARV entry inh: inconclusive; FMDV inh: inactive

What do the screens show for `Cc1c(N2C(=O)/C(=C/C3CC=CCC3)SC2=S)c(=O)n(-c2ccccc2)n1C` (centres undefined)?
HCV inh: inactive; HCMV inh: inactive; LASV entry inh: inconclusive; MARV entry inh: inconclusive; FMDV inh: 18µM

Results for Cc1cccc(CNc2nc3cnc(-c4cccc(F)c4)cc3n2C)c1 ?
HCMV inh: inactive

What do the screens show for `CCOc1ccc(N(C)S(=O)(=O)c2cc(-c3cc(C)no3)ccc2C(C)C)cc1`?
HCV inh: inconclusive; HCMV inh: inconclusive; FMDV inh: inactive

How did O=C(N[C@H]1CC[C@@]23CCCN2C(=O)CCC[C@H]3[C@H]1Cc1ccccc1)c1cccc(Cl)c1 do in these assays?
HCMV inh: -65.2

How did CN(C)S(=O)(=O)c1cccc(C(=O)Nc2ccccc2)c1 do in these assays?
HCV inh: inactive; HCMV inh: inactive; LASV entry inh: inactive; MARV entry inh: inactive; FMDV inh: inactive

How did O=C(Cn1c(=O)n(Cc2nc(-c3ccccc3)no2)c(=O)c2ccccc21)Nc1cccc(C(F)(F)F)c1 do in these assays?
HCMV inh: inactive; LASV entry inh: inactive; FMDV inh: 20µM

What do the screens show for `CN=C1S/C(=C\c2ccc(Cl)cc2)C(=O)N1C`?
HCV inh: 11µM; HCMV inh: inactive; LASV entry inh: inactive; MARV entry inh: inactive; FMDV inh: inactive

How did CCOC(=O)c1c2c(n(C3CCCCC3)c1CN(C)C)CC(Br)=C(OC)C2 do in these assays?
MARV entry inh: 10µM

Results for CCc1ccc(S(=O)(=O)N(C(C)=O)c2ccc3oc4c(c3c2)CCCC4)cc1 ?
HCMV inh: -92; LASV entry inh: inactive; MARV entry inh: inactive; FMDV inh: inactive

Results for Cc1ccc(N(Cc2ccccc2)C(=O)c2cc(S(=O)(=O)N3CCOCC3)ccc2N2CCCC2)cc1 ?
HCV inh: inconclusive; HCMV inh: -61; LASV entry inh: inconclusive; MARV entry inh: inconclusive; FMDV inh: inactive

Results for Nc1ncnc(NCc2ccccc2)c1[N+](=O)[O-] ?
HCV inh: inactive; HCMV inh: -69.7; LASV entry inh: inactive; MARV entry inh: inactive; FMDV inh: inactive

Results for Cc1c(C(=O)NCCN(C)C)sc2nc3n(c(=O)c12)CCC3 ?
HCMV inh: inactive; LASV entry inh: inactive; FMDV inh: inactive

Results for O=C(CSc1nc2ccccc2c(=O)n1Cc1ccco1)N1CCCCCC1 ?
HCV inh: 11.2µM; HCMV inh: inconclusive; LASV entry inh: inconclusive; MARV entry inh: inactive; FMDV inh: inconclusive

Results for NC(=O)COC(=O)c1ccc(-c2ccc(O)cc2)cc1 ?
HCV inh: inactive; HCMV inh: inactive; FMDV inh: inactive

What do the screens show for `CCN(CC)C(=O)[C@H]1C[C@H](CC(=O)NCCCN(C)C)C(=O)N2CCc3c([nH]c4cc(CCC(=O)N(C)C)ccc34)[C@]12C`?
HCV inh: inactive; HCMV inh: inactive; FMDV inh: inactive

How did CC(C)(C)OC(=O)C1=CC[C@@H](c2ccc(Cl)c(Cl)c2)N(S(=O)(=O)c2ccc(F)cc2)[C@H]1c1cccc(F)c1 do in these assays?
HCMV inh: -64.0; FMDV inh: inconclusive

How did O=C(N[C@H]1CC[C@@]23CCCN2C(=O)CCC[C@H]3[C@H]1Cc1ccccc1)c1cccc(C(F)(F)F)c1 do in these assays?
HCMV inh: inactive

Results for O=C(c1cccnc1)N1CC(=O)N2[C@@H](CO)[C@@H](c3ccc(Br)cc3)[C@@H]2C1 ?
HCMV inh: inactive

Bioassay records (PubChem BioAssay)
